For two molecules, inhibition results are on record in ChEMBL document CHEMBL1961873, “Compounds: GSK PKIS; Assays: Nanosyn kinase panel” (2012).

Experiment [1] addresses T1, Inhibitor of nuclear factor kappa-B kinase subunit epsilon (Homo sapiens) (UniProt Q14164).
T1 sequence (whole entry): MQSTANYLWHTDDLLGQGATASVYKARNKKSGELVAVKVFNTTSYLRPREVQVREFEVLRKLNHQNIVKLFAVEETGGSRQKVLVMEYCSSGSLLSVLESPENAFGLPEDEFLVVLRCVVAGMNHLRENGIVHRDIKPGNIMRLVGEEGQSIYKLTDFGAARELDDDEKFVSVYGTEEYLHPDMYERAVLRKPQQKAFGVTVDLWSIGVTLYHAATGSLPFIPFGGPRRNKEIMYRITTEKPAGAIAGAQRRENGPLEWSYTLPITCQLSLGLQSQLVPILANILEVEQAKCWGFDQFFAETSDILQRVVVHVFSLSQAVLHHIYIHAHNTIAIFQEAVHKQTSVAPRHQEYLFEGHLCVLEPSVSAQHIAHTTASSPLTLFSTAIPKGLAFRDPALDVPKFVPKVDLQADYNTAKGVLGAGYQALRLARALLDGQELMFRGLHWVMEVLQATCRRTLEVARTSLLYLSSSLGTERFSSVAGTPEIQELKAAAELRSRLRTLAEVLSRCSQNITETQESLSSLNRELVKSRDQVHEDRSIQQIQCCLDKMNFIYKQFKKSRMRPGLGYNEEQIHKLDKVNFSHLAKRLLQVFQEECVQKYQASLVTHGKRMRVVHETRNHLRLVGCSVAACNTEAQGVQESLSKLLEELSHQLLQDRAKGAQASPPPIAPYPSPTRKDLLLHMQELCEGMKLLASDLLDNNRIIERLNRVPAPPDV
To be noted: at 1 µM.

Experiment [2] deals with T2, Serine/threonine-protein kinase Nek1 (Homo sapiens) (UniProt Q96PY6).
T2 sequence (whole entry): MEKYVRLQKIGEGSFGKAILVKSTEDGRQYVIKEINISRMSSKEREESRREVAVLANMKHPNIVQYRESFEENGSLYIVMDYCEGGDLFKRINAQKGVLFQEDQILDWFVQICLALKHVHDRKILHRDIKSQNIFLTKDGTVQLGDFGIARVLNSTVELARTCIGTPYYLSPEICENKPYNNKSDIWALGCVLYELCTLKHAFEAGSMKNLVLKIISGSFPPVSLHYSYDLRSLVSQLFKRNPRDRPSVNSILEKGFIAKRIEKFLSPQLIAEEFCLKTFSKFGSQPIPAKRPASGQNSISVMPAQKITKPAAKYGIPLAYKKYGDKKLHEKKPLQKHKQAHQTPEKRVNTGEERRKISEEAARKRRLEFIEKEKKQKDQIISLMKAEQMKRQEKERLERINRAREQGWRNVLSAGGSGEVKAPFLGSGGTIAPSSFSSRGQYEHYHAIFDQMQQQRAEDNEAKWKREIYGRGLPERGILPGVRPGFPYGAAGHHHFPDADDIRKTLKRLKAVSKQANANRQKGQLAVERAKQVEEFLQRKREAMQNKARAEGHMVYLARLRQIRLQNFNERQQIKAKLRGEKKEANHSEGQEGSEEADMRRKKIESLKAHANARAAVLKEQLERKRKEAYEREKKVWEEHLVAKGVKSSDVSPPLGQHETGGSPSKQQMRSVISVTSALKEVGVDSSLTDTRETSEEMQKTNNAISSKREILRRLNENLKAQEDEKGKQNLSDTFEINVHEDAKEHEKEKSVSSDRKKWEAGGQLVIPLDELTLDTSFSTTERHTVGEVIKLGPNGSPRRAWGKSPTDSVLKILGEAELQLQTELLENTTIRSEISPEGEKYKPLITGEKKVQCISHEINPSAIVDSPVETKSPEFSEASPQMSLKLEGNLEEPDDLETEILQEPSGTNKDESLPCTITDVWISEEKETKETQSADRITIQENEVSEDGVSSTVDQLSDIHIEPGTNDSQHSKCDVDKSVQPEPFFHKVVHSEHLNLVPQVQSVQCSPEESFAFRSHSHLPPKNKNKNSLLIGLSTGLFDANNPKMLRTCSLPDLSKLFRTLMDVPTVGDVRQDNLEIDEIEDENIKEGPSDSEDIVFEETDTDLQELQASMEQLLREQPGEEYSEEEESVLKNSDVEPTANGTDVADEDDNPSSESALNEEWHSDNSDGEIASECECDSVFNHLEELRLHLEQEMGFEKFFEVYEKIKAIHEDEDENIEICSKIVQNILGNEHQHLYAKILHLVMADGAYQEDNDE
Particulars: at 0.1 µM.

Experiment [3] deals with T2, Serine/threonine-protein kinase Nek1 (Homo sapiens). Particulars: at 1 µM.
The target in experiment [4] is T3, Serine/threonine-protein kinase Nek2 (Homo sapiens) (UniProt P51955).
T3 sequence (whole entry): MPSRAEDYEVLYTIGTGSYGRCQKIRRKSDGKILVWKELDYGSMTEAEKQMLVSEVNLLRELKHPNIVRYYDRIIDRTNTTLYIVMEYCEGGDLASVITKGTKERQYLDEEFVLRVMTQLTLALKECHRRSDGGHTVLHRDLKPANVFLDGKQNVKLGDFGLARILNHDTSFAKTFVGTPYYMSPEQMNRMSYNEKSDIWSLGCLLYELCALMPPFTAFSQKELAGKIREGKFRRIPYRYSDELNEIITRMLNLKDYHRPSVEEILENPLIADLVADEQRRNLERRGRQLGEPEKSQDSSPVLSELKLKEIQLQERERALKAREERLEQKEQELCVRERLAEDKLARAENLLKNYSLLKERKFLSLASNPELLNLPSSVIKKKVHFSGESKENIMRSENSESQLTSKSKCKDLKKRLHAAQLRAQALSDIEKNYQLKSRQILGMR
Particulars: at 0.1 µM.

The target of experiment [5] is T3, Serine/threonine-protein kinase Nek2 (Homo sapiens). Particulars: at 1 µM.
The target in experiment [6] is Serine/threonine-protein kinase Nek6 (Homo sapiens) (UniProt Q9HC98). To be noted: at 0.1 µM.
Chain of Serine/threonine-protein kinase Nek6 (Homo sapiens) (Q9HC98 whole entry): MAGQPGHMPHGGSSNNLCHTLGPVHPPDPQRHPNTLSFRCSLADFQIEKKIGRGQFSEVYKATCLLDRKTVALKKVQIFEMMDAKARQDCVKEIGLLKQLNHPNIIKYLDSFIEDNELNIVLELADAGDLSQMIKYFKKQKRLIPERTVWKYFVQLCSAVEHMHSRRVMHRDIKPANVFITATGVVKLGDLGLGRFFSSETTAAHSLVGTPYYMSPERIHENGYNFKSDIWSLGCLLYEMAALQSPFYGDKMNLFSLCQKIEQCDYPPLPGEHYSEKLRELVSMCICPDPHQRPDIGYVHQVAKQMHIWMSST
Experiment [7] shares this target. To be noted: at 1 µM.
The target of experiment [8] is Serine/threonine-protein kinase Nek7 (Homo sapiens) (UniProt Q8TDX7). To be noted: at 0.1 µM.
Chain of Serine/threonine-protein kinase Nek7 (Homo sapiens) (Q8TDX7 whole entry, looked up): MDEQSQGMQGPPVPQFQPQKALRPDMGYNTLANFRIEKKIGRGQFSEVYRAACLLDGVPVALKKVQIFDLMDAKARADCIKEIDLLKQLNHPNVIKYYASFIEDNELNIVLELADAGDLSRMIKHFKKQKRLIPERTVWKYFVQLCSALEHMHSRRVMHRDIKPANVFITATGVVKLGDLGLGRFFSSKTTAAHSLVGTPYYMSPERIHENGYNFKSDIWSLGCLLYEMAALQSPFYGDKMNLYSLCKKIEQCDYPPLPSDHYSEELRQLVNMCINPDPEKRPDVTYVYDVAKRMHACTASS
Experiment [9] has the same target. To be noted: at 1 µM.
The target in experiment [10] is T4, Serine/threonine-protein kinase Nek9 (Homo sapiens) (UniProt Q8TD19).
T4 sequence (whole entry): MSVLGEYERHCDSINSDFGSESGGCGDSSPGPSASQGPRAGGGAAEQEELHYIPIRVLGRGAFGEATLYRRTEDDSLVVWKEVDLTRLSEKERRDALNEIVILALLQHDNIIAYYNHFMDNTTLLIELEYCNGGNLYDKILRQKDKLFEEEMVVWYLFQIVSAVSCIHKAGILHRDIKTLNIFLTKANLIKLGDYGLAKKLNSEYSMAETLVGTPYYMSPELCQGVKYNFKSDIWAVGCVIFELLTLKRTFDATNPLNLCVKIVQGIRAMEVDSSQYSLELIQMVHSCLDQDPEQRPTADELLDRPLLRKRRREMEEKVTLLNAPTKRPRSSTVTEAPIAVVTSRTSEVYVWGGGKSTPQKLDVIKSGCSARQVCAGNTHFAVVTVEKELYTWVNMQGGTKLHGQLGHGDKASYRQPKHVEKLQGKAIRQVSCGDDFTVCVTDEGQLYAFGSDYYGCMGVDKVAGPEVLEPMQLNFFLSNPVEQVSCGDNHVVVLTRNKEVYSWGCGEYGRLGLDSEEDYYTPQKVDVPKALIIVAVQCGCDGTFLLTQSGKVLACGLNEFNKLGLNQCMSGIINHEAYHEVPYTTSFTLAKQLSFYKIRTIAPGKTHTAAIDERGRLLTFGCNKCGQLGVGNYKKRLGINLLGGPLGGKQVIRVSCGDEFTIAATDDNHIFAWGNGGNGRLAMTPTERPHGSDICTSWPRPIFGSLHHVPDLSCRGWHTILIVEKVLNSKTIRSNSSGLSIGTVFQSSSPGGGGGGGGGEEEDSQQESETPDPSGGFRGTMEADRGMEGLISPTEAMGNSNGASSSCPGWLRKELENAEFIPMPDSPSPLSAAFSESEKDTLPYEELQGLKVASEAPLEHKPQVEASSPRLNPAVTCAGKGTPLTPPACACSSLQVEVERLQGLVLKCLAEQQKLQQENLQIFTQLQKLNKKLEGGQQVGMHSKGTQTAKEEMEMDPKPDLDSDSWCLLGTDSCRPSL
To be noted: at 0.1 µM.

For experiment [11], the target named is T4, Serine/threonine-protein kinase Nek9 (Homo sapiens). To be noted: at 1 µM.
Experiment [12] has as its target Serine/threonine-protein kinase PLK1 (Homo sapiens) (UniProt P53350). Particulars: at 0.1 µM.
For experiment [13] the target is unchanged. To be noted: at 1 µM.
For experiment [14], the target named is T5, Dual specificity protein kinase TTK (Homo sapiens) (UniProt P33981).
T5 sequence (whole entry): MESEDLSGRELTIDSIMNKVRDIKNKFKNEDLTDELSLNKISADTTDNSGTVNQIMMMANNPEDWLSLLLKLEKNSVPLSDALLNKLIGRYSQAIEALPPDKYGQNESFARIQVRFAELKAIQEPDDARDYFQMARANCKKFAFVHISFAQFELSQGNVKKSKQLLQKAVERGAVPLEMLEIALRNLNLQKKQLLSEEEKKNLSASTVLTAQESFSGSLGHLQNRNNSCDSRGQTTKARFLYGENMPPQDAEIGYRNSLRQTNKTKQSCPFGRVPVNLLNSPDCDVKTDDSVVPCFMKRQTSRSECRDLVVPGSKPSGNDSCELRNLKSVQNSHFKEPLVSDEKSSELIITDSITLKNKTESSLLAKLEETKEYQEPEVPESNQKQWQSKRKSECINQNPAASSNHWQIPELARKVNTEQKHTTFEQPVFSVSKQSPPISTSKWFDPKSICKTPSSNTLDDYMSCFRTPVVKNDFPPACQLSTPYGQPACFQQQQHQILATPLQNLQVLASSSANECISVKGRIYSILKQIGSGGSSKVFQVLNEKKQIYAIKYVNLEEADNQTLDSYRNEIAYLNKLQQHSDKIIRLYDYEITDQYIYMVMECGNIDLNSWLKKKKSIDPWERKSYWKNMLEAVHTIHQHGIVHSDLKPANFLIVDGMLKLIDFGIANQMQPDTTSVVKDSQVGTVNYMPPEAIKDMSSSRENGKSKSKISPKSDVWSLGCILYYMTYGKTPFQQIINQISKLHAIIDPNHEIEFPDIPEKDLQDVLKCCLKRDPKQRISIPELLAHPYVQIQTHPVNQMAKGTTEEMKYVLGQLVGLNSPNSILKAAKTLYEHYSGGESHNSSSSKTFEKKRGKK
Particulars: at 0.1 µM.

The test system of experiment [15] is T6, Receptor-type tyrosine-protein kinase FLT3 (Homo sapiens), P36888 [D835Y].
T6 sequence (whole entry): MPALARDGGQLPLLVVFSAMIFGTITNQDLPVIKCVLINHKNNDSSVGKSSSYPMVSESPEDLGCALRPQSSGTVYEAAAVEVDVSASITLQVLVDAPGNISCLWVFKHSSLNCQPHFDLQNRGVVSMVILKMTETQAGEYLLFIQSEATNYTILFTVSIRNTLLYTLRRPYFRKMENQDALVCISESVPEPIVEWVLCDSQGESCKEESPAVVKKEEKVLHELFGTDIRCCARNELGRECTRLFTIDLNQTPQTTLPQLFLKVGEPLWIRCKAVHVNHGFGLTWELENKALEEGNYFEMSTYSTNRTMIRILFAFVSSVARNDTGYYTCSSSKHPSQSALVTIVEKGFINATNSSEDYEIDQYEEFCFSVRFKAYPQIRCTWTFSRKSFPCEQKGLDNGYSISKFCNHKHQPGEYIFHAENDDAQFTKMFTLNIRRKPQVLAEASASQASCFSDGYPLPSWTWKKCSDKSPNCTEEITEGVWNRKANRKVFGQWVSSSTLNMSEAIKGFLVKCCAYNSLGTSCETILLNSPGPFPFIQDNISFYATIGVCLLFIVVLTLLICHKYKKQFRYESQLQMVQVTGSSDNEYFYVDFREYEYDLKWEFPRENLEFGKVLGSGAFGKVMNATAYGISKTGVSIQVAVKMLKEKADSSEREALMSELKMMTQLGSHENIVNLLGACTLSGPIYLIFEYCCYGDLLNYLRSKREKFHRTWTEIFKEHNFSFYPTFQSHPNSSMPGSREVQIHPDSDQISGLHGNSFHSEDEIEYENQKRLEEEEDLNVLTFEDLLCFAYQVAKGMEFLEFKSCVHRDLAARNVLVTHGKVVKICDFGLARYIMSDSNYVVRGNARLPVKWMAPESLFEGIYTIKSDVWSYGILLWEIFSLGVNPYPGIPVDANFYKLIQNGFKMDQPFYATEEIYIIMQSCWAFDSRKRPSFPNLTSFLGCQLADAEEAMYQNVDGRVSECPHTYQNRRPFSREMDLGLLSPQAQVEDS
Particulars: at 1 µM.

Experiment [16] deals with Vascular endothelial growth factor receptor 3 (Homo sapiens) (UniProt P35916). Particulars: at 0.1 µM.
Chain of Vascular endothelial growth factor receptor 3 (Homo sapiens) (P35916 whole entry): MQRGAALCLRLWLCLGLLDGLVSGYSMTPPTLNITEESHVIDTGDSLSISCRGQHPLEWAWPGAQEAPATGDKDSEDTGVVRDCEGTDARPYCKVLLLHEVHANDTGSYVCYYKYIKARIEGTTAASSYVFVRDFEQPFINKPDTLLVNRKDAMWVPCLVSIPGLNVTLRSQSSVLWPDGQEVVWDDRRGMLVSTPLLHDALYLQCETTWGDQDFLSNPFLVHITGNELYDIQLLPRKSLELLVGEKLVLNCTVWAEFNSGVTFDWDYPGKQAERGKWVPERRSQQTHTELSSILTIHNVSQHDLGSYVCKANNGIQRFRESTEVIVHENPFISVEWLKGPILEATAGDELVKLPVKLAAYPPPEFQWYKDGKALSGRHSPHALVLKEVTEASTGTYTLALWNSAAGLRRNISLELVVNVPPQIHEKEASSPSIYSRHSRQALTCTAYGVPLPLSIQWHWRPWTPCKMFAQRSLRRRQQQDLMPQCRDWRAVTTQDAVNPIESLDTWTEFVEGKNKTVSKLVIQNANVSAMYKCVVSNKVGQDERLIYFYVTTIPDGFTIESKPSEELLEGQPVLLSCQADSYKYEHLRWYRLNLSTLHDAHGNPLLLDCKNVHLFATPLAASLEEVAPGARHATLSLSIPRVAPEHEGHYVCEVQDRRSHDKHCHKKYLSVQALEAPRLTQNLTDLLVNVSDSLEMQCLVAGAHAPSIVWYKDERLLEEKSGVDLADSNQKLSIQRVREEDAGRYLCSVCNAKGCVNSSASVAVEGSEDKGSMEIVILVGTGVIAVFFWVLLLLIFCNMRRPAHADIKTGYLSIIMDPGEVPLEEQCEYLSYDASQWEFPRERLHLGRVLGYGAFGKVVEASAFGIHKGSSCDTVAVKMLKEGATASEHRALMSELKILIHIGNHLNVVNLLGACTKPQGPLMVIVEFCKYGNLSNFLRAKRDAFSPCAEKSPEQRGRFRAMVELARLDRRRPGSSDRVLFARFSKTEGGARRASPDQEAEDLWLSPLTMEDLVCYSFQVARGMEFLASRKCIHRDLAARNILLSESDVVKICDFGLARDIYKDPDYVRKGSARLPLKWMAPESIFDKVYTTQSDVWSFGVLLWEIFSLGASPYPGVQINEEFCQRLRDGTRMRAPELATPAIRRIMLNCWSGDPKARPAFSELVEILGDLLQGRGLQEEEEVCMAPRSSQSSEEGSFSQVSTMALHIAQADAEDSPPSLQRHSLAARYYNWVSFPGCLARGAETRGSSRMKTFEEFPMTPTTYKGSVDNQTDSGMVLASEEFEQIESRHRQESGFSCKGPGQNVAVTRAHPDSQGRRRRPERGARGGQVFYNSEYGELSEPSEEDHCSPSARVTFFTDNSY
Experiment [17] has the same target. Particulars: at 1 µM.
The target in experiment [18] is Macrophage colony-stimulating factor 1 receptor (Homo sapiens) (UniProt P07333). Particulars: at 0.1 µM.
Chain of Macrophage colony-stimulating factor 1 receptor (Homo sapiens) (P07333 whole entry): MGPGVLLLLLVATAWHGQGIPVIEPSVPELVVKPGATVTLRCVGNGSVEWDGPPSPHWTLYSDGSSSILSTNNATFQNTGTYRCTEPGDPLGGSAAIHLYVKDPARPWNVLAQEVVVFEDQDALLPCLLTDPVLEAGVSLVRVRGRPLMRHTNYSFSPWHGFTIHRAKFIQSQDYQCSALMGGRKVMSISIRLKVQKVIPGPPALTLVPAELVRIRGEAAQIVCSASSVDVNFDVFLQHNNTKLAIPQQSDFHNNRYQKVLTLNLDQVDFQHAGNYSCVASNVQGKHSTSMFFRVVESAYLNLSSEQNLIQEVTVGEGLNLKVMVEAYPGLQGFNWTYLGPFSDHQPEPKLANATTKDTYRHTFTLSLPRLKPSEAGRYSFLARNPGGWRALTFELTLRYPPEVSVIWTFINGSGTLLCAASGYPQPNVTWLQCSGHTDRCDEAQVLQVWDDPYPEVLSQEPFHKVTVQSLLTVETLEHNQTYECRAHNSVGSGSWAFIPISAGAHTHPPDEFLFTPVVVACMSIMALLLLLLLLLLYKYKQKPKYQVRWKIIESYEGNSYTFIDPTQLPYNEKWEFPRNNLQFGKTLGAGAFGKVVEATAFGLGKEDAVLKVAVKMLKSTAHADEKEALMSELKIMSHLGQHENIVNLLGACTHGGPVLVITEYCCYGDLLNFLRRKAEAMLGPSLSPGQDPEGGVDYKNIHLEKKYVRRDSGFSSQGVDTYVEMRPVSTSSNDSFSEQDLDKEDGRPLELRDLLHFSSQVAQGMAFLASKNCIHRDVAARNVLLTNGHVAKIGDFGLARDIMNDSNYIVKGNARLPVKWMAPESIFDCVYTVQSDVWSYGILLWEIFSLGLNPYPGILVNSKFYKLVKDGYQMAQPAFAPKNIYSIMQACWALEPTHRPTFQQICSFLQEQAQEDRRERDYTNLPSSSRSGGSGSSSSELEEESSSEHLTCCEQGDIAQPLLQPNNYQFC
Experiment [19] shares this target. Particulars: at 1 µM.
The target of experiment [20] is Tyrosine-protein kinase Fyn (Homo sapiens) (UniProt P06241). To be noted: at 0.1 µM.
Chain of Tyrosine-protein kinase Fyn (Homo sapiens) (P06241 2-537 limits assumed): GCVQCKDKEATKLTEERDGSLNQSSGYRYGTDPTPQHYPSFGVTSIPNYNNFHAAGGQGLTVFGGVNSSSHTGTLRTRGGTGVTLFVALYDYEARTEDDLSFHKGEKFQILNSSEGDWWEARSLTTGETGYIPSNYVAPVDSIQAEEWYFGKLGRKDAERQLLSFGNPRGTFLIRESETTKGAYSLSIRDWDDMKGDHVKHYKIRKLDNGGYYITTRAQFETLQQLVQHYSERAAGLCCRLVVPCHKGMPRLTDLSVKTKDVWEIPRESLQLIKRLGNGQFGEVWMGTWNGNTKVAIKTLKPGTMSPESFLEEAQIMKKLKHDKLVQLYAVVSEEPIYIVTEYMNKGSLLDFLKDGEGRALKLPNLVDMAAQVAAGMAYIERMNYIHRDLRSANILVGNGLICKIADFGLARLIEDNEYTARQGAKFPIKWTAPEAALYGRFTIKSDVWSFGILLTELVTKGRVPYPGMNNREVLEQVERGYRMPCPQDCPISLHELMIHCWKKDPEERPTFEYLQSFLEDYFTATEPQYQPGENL

Usually inhibition stands for the change of the read-out against control, counted positive when it falls.

Chain of Serine/threonine-protein kinase PLK1 (Homo sapiens) (P53350 whole entry): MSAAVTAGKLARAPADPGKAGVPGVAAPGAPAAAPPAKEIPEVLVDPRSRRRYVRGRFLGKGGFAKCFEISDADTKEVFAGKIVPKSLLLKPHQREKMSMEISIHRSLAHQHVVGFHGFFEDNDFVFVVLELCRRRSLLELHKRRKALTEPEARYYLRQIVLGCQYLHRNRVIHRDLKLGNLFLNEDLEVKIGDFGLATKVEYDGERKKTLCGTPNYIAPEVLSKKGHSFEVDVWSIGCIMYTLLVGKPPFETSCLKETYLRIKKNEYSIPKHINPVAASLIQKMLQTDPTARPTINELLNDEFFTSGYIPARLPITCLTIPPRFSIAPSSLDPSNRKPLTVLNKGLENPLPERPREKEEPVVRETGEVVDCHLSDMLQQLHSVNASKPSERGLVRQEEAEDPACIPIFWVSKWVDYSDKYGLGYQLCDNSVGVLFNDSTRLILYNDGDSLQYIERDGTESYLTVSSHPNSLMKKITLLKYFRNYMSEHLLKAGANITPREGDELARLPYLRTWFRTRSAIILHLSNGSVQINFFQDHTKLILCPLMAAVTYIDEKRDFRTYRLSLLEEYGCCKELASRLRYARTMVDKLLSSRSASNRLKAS

Regarding `Cc1cc(O)cc(C)c1/C=C/c1cncc(C(N)=O)c1`, the inhibition was found to be 91.3% in [1]; 1.8% in [2]; 2.95% in experiment [3]; 3.02% in experiment [4]; 1.69% in experiment [5]; 3.18% in experiment [6]. The inhibition is 1.92% in experiment [7]; 4.15% in experiment [8]; 3.89% in experiment [9]; 5.2% in [10]; 0.49% in experiment [11]; 2.01% in experiment [12]. Further, the inhibition in experiment [13] was determined as 1.27%; in experiment [14], 4.3%; in [15], 2.14%; in [16] it was 1.77%; in experiment [17], 0.45%; in [18], 5.27%. The values for the inhibition in experiment [19] and in experiment [20] were 31.3% and 5.86%, respectively.
Turning to `CCN1CCC(C(=O)Nc2n[nH]c3nnc(-c4cccc(F)c4F)cc23)CC1`, the inhibition in experiment [1] was -0.18%; in [2], -1.35%; in experiment [3], -0.79%; in experiment [4], -0.66%; in experiment [5], -0.65%; in experiment [6] it was 1.25%. Besides, the inhibition is -1.06% in experiment [7]; -0.06% in [8]; -1.15% in [9]; 4.77% in experiment [10]; 3.91% in experiment [11]; -0.35% in experiment [12]. Also, the inhibition in experiment [13] was -0.89%; in experiment [14] it was -0.14%; in [15], 1.33%; in [16] it was 1.09%; in experiment [17], 0.68%; in experiment [18], -1.42%. The inhibition in experiment [19] stood at 7.94%; in experiment [20], 1.4%.
